Laboratory results taken from PubChem BioAssay (NCI).
Compounds without any hit were thinned out: in the full panel of roughly 83,000, 20% have a hit.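 The endpoint reported here, percent growth, reads 100 for growth as untreated, 0 for no net growth and -100 for all cells dead.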 The source made the active and inactive calls. Rule for the calls: active = growth percent below 10; inactive = the rest.

How the values were obtained:
Assay in all cases: NCI-60 one-dose screen, 48 h (100 = growth as untreated, 0 = no growth, -100 = all killed)
Details in all cases: 10 µM unless noted
NCI-H23 lung = test system: NCI-H23 lung
NCI-H226 lung = test system: NCI-H226 lung
NCI-H322M lung = test system: NCI-H322M lung
HOP-62 NSCLC = test system: HOP-62 NSCLC
NCI-H460 lung = test system: NCI-H460 lung
HOP-92 NSCLC = test system: HOP-92 NSCLC
NCI-H522 lung = test system: NCI-H522 lung
A549/ATCC NSCLC = test system: A549/ATCC NSCLC
COLO 205 colon = test system: COLO 205 colon
DU-145 prostate = test system: DU-145 prostate
K-562 leukemia = test system: K-562 leukemia
MALME-3M melanoma = test system: MALME-3M melanoma
MDA-MB-231 breast = test system: MDA-MB-231 breast
RXF 393 renal = test system: RXF 393 renal
SF-268 CNS = test system: SF-268 CNS
SF-539 CNS = test system: SF-539 CNS
UACC-257 melanoma = test system: UACC-257 melanoma
M14 melanoma = test system: M14 melanoma
786-0 renal = test system: 786-0 renal
SF-295 CNS = test system: SF-295 CNS

Measured: growth

O=C1C=C(O)C(=O)C(CC2=C(O)C(=O)C=C(O)C2=O)=C1O
inactive: NCI-H23 lung 113% | NCI-H226 lung 102% | NCI-H322M lung 105% | HOP-62 NSCLC 104% | NCI-H460 lung 104% | HOP-92 NSCLC 109% | NCI-H522 lung 92.1% | A549/ATCC NSCLC 92% | COLO 205 colon 115% | DU-145 prostate 110% | K-562 leukemia 106% | MALME-3M melanoma 108% | MDA-MB-231 breast 95.8% | RXF 393 renal 110% | SF-268 CNS 100% | SF-539 CNS 88.5% | UACC-257 melanoma 105% | M14 melanoma 104%

COc1cc(-c2nc3ccccc3[nH]2)ccc1OCc1nnc(-c2ccc(CC(C)C)cc2)o1
inactive: NCI-H23 lung 91.1% | NCI-H226 lung 87.7% | NCI-H322M lung 93.8% | HOP-62 NSCLC 93.4% | NCI-H460 lung 98.8% | HOP-92 NSCLC 79.7% | NCI-H522 lung 93.5% | A549/ATCC NSCLC 84.2% | 786-0 renal 93.7% | DU-145 prostate 94% | K-562 leukemia 76% | MALME-3M melanoma 89.9% | MDA-MB-231 breast 93.4% | RXF 393 renal 71.2% | SF-268 CNS 99.9% | SF-295 CNS 99.3% | SF-539 CNS 105% | UACC-257 melanoma 104% | M14 melanoma 98.3%

CC1(C)CC[C@]2(C(=O)Nc3ccccn3)CC[C@]3(C)C(=CC[C@@H]4[C@@]5(C)C/C(=C/c6cccnc6)C(=O)C(C)(C)[C@@H]5CC[C@]43C)[C@H]2C1
inactive: NCI-H23 lung 35.9% | NCI-H226 lung 47.8% | NCI-H322M lung 79.1% | HOP-62 NSCLC 54.7% | NCI-H460 lung 10.6% | HOP-92 NSCLC 57.7% | NCI-H522 lung 30.5% | A549/ATCC NSCLC 27.3% | 786-0 renal 43.2% | DU-145 prostate 53.2% | K-562 leukemia 18.7% | MALME-3M melanoma 48.3% | MDA-MB-231 breast 73.2% | RXF 393 renal 33.3% | SF-268 CNS 53.5% | SF-295 CNS 38.1% | SF-539 CNS 51.6% | UACC-257 melanoma 26.2% | M14 melanoma 35.6%

Cc1cc(N2CCCCC2)nc(NC2CCCC(Nc3ccnc4cc(Cl)ccc34)C2)n1 (stereo not given)
active: NCI-H23 lung -15.5% | NCI-H226 lung -50.8% | NCI-H322M lung -48.7% | HOP-62 NSCLC -86.5% | NCI-H460 lung -64.9% | HOP-92 NSCLC -71.1% | NCI-H522 lung -54.6% | A549/ATCC NSCLC -23.7% | 786-0 renal -96% | DU-145 prostate 1.31% | MALME-3M melanoma -86% | MDA-MB-231 breast -89.8% | RXF 393 renal -81.2% | SF-268 CNS -59.6% | SF-295 CNS -76.7% | SF-539 CNS -92.8% | UACC-257 melanoma -90.9% | M14 melanoma -86.5%

O=C1Nc2cc(-c3ccc(O)cc3)ccc2/C1=C/c1ccc[nH]1
inactive: HOP-62 NSCLC 24.4% | HOP-92 NSCLC 10.8% | 786-0 renal 10.9% | MALME-3M melanoma 15.3% | MDA-MB-231 breast 13.2% | SF-268 CNS 21.7% | UACC-257 melanoma 20% | M14 melanoma 10.9%
active: NCI-H23 lung -16% | NCI-H226 lung 3.63% | NCI-H322M lung 6.56% | NCI-H460 lung 2.66% | NCI-H522 lung 1.89% | A549/ATCC NSCLC 9.14% | DU-145 prostate 1.75% | K-562 leukemia 3.69% | RXF 393 renal -27.3% | SF-295 CNS -20.7% | SF-539 CNS -14.6%

O=c1nc2oc3ccc4ccccc4c3cc-2s1
inactive: NCI-H23 lung 45.5% | NCI-H226 lung 37.5% | NCI-H322M lung 35% | HOP-62 NSCLC 23% | NCI-H460 lung 11.1% | HOP-92 NSCLC 14.2% | A549/ATCC NSCLC 35.1% | 786-0 renal 23% | DU-145 prostate 19% | K-562 leukemia 11.9% | MALME-3M melanoma 45.2% | MDA-MB-231 breast 42.7% | SF-268 CNS 40.8% | UACC-257 melanoma 51.6%
active: NCI-H522 lung -3.74% | RXF 393 renal -18.5% | SF-295 CNS 9.97% | SF-539 CNS -25.1% | M14 melanoma -33.4%

O=C(COc1cccc(/C=C2\COc3ccc(Cl)cc3C2=O)c1)c1ccc(Cl)cc1
inactive: NCI-H23 lung 86.1% | NCI-H226 lung 88.1% | NCI-H322M lung 98.2% | HOP-62 NSCLC 73.7% | NCI-H460 lung 102% | HOP-92 NSCLC 66.3% | NCI-H522 lung 87.1% | A549/ATCC NSCLC 100% | 786-0 renal 98% | DU-145 prostate 124% | K-562 leukemia 13.1% | MALME-3M melanoma 77.5% | MDA-MB-231 breast 67.8% | SF-268 CNS 94.4% | SF-295 CNS 120% | SF-539 CNS 87% | UACC-257 melanoma 104% | M14 melanoma 82.4%
